# PubChem BioAssay (NCI)
# Where “and” joins values, the source holds several entries; their conditions need not be identical. Equal values may be shown once. About 83,000 compounds went through this panel and 20% of them were active in at least one assay; those are over-represented in the sample as a whole.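 96-well plates, one dose, 48 hours. Percent growth reported; active if below 10.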 Calls of active or inactive are those of the source.
# System: HL-60(TB) leukemia
# Experiment: NCI-60 one-dose screen, 48 h (100 = growth as untreated, 0 = no growth, -100 = all killed)
# Conditions: 10 µM unless noted
row,SMILES,growth
1,ClCc1ccc(-c2ccc(Cn3cnc4nc(Cl)nc(Cl)c43)cc2)cc1,-78.9% (active)
2,CC(=O)c1nc(Nc2ccc(C)cc2)sc1C,101% (inactive)
3,COc1ccc(C2C3=C(COC3=O)N(CCO)c3cc(OC)c(OC)cc32)cc1 (stereo not given),89% (inactive)
4,CCOC(=O)c1ccncc1,97.3% (inactive)
5,O=C(Cn1c2c(c3ccccc31)CCCC2)Nc1ccc(-c2nc3ccccc3s2)cc1,99.1% (inactive)
6,Fc1cccc(CNc2c3ccccc3nc3ccccc23)c1F,76% (inactive)
7,CN(C)c1ccc(C(=N)c2ccc(N(C)C)cc2)cc1,12.3% (inactive) and 6.84% (active)
8,CCOC(=O)c1sc(NS(=O)(=O)c2ccccc2)nc1C,153% (inactive)
9,COC(=O)c1ccc2c(c1)C(=O)c1c-2n(CCCN)c(=O)c2cc([N+](=O)[O-])ccc12,-85.9% (active)
10,O=C1c2cccnc2C(=O)c2c1c(C(=O)OCCN1CCCCC1)c1ccccn21,-46.5% (active)
11,CC(C)CCN(CCCNc1c2c(nc3ccccc13)CCCC2)CCC(C)C,102% (inactive)
12,COc1ccc([N+](=O)[O-])c(C(=O)O)c1,111% (inactive)
13,C1CN(SSN2CCOCC2)CCO1,35.6% [100 µM] (inactive)
14,Cn1c(-c2c(N)n(CCCN3CCOCC3)c3nc(C#N)c(C#N)nc23)nc2ccccc21,-82.3% (active)
15,S=C1CCSC(=S)N1CCCN1C(=S)CCSC1=S,36.5% (inactive)
16,Cc1ccc(S(N)(=O)=O)cc1Cl,79.8% (inactive)
17,Cc1ccc(C(=O)/C(=C/c2ccc([N+](=O)[O-])cc2)S(=O)Cc2ccccc2)cc1 (stereo not given),36.8% (inactive)
18,Cn1cc(-c2cc3ncnc(Nc4ccc(CC(=O)Nc5cc(C(C)(C)C)on5)cc4)c3s2)cn1,57.5% (inactive)
19,Clc1ccc(C2c3ccccc3-c3nccn32)c(Cl)c1 (stereo not given),48.6% (inactive)
20,CC1=CC2(C)/C=C(C)/C=C\CC(O)/C=C3/C=CC(=C4C(=O)OC2(CC1C)C4=O)OC3 (stereo not given),-54.9% (active)

row,SMILES,growth
1,CCOC(=O)C(CCC(C)C)C(=O)OCC,72.8% (inactive)
2,ClC(Cl)c1nc(-c2cccnc2)n2nc(-c3ccccc3)cc2n1,14.2% (inactive)
3,O=c1c2cc(F)ccc2sc2c(NCCN3CCCCC3)nc3ccccc3c12,57% (inactive)
4,O=C1Nc2ccc(Br)cc2/C1=N/c1nc(-c2ccccc2)cs1,73.1% (inactive)
5,CN1CNC(=O)NC1,85.5% (inactive) and 102% (inactive)
6,CCC(=O)Oc1ccc(OCc2ccccc2)cc1,35.9% (inactive) and 84.2% (inactive)
7,O=C1C2=C(C(=O)c3ccccc31)C(O)(S(=O)(=O)O)C(O)(S(=O)(=O)O)C1N=CC=CC21 (stereo not given),28.7% (inactive) and 31.4% (inactive)
8,O=C(/C=C/c1cccc2ccccc12)c1ccc(NC(=O)c2ccccc2CN2C(=O)c3ccccc3C2=O)cc1,44% (inactive)
9,CCCC1(CN2c3ccccc3Sc3ccc(Cl)cc32)CCN(CC)C1 (stereo not given),31.8% (inactive)
10,CN(CCn1sc(=O)n(Cc2ccccc2)c1=O)Cc1ccc2c(Cl)cc(Cl)c(O)c2n1,40.7% (inactive)
11,Cc1cccc2c3c(sc12)C(c1ccc(Cl)cc1)C(C#N)=C(/N=C/c1ccc(Cl)cc1)O3 (stereo not given),-22% (active)
12,N#Cc1c(-c2ccc(Cl)cc2)nc(SCC(=O)NC2=NN=C(c3ccccc3)CS2)[nH]c1=O,4.11% (active)
13,COC(=O)c1c2c(c(C)[n+]([O-])c1C)C(=O)C=C(NCc1ccc(F)cc1)C2=O,-29.4% (active)
14,COc1ccc(Cl)cc1Nc1nc(C(F)(F)F)ccc1C(=O)N/N=C/c1cc(OC)c(OC)c(OC)c1,-32.3% (active)
15,COc1ccc(-c2nc(-c3ccccn3)c(-c3ccccn3)n2CC(C)C)cc1OC1CCCC1,-43.5% (active)
16,COc1ccc(-c2nnc3n(C)c(=O)c4ccccc4n23)cc1N,-22.8% (active)
17,CC(=O)N1C(=S)NC(=O)C1Cn1c(-c2ccccc2)nc2ccccc21 (stereo not given),98.9% (inactive)
18,C[C@@H]1CCC[C@H]1CC(N)C(=O)O (stereo not given in full),112% (inactive)
19,Br/C(=N\Nc1nn[nH]n1)c1ccccc1,103% (inactive)
20,CN(C)CCCC1(c2ccc(F)cc2)OCc2cc(-c3cncc4ccccc34)ccc21 (stereo not given),10.7% (inactive)
